Records with an inconclusive call do not appear. Where a call stands in place of a potency, no number is given. Values without a mark were called inactive. Active and inactive are the calls of the source. Calls come from the whole dose curve; as a rule, active = well fitted curve in the direction sought with a large enough effect; inconclusive = small, poorly fitted or top-dose-only effect, or another doubt; inactive = no such curve, though single readings can be large; an effect the other way counts as inactive or inconclusive.
What was measured:
[1] = target: Rap guanine nucleotide exchange factor 3 (Homo sapiens) (UniProt O95398); test: Confirmatory qHTS for antagonist of cAMP-regulated guanine nucleotide exchange factor 3 (EPAC1) (AID 1645880); note: nearly all actives have a fitted effect of over 55% in size; note: potency is the fitted concentration of half-maximal effect
Outline: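 Released BODIPY-GDP fluoresces less than Rap1-bound BODIPY-GDP; the signal is followed at 480/540 nm at 5-min intervals over 30 min, after 5 min at room temperature. Reactions contain 100 nM EPAC1, 250 nM RAP1B-BODIPY-GDP and 50 uM GDP; results are normalized to ATA and DMSO.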

[2] = target: Rap guanine nucleotide exchange factor 3 (Homo sapiens) (UniProt O95398); test: Confirmatory qHTS for agonist of cAMP-regulated guanine nucleotide exchange factor 3 (EPAC1) (AID 1645881);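 note: EPAC1 catalysed release of BODIPY-GDP from Rap1B seen as fluorescence loss; nearly all actives have a fitted effect of over 75% in size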
[3] = target: Rap guanine nucleotide exchange factor 4 (Homo sapiens) (UniProt Q8WZA2); test: Confirmatory qHTS for agonist of cAMP-regulated guanine nucleotide exchange factor 4 (EPAC2) (AID 1645884);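 note: nucleotide exchange releases bodipy-GDP from Rap1 and this lowers its fluorescence; nearly all actives have a fitted effect of over 65% in size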
[4] = target: Rap guanine nucleotide exchange factor 4 (Homo sapiens) (UniProt Q8WZA2); test: Confirmatory qHTS for antagonist of cAMP-regulated guanine nucleotide exchange factor 4 (EPAC2) (AID 1645885); note: nearly all actives have a fitted effect of over 25% in size; note: potency is the fitted concentration of half-maximal effect
[5] = target: Rap guanine nucleotide exchange factor 3 (Homo sapiens) (UniProt O95398); test: Counterscreen qHTS for antagonist of cAMP-regulated guanine nucleotide exchange factor 3 (EPAC1) (AID 1645888)
Outline: (§1)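 Rap1B–BODIPY-GDP (250 nM) with 50 uM GDP; compounds pin-transferred to 9.74 nM–152 uM final (activator) or from 7.32 nM upwards (inhibitor). Fluorescence Ex/Em 480/540 nm read at 5 and 30 min, then after adding cAMP or buffer, at room temperature.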

[6] = target: Rap guanine nucleotide exchange factor 3 (Homo sapiens) (UniProt O95398); test: Counterscreen qHTS for agonist of cAMP-regulated guanine nucleotide exchange factor 3 (EPAC1) (AID 1645889); note: nearly all actives have a fitted effect of over 40% in size
Outline: as §1

Chain of Rap guanine nucleotide exchange factor 4 (Homo sapiens) (Q8WZA2 whole entry, looked up): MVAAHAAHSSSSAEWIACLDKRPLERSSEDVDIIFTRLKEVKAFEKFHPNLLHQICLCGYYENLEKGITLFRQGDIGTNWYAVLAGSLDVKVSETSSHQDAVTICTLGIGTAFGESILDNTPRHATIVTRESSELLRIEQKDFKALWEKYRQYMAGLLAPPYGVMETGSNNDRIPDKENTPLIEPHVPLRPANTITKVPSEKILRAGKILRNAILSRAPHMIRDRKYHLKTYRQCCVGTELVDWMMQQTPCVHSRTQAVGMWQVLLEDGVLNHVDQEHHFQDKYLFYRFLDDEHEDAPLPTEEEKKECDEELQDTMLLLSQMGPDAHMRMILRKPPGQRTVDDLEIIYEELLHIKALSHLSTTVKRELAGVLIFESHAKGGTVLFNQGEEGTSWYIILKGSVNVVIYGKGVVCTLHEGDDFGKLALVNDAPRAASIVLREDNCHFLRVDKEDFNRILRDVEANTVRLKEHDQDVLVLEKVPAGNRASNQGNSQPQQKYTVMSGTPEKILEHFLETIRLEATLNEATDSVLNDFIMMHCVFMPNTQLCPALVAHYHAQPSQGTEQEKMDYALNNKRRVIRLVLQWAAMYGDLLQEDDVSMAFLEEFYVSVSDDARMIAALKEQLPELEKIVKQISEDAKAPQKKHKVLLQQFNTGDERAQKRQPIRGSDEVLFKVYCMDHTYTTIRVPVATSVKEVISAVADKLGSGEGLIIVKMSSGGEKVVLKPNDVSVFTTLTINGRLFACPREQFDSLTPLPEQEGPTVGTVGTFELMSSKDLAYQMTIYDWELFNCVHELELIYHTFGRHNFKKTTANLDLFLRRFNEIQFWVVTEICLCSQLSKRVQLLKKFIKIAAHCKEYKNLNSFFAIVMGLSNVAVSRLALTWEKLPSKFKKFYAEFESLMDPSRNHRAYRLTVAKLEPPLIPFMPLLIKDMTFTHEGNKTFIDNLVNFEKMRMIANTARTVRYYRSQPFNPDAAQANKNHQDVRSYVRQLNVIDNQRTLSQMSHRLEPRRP
Chain of Rap guanine nucleotide exchange factor 3 (Homo sapiens) (O95398 whole entry, looked up): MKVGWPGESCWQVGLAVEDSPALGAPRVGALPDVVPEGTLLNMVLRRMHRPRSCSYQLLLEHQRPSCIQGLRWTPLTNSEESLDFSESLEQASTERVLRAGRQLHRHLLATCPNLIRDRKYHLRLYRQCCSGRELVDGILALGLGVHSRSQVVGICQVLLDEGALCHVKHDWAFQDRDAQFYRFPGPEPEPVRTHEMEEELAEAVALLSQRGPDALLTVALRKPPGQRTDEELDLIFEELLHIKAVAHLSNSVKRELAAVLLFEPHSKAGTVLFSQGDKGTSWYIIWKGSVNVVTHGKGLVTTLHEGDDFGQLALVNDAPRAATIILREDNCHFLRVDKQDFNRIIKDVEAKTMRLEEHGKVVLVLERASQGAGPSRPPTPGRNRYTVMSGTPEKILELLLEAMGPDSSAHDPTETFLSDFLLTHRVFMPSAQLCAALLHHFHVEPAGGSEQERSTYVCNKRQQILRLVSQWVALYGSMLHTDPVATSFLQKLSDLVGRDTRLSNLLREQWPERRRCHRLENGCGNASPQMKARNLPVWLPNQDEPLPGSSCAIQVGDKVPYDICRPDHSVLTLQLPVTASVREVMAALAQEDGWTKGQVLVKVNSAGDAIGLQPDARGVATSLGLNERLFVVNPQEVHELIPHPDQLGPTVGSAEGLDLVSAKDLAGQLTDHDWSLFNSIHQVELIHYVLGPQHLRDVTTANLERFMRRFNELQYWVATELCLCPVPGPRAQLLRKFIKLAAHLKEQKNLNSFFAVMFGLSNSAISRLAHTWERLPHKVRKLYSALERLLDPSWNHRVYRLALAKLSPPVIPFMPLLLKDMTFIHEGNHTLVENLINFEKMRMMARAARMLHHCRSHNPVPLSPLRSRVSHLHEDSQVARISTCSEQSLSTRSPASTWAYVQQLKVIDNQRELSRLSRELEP

Row | SMILES | Potency [1] | Potency [2] | Potency [3] | Potency [4] | Potency [5] | Potency [6] | activation [3] | activity change, negative = inhibition [5] | activation [6] | outcome [4]
1 | O=C(NCCCn1ccnc1)c1cc(-c2cccnc2)nc2ccc(Br)cc12 | inactive | inactive | inactive | inactive | inactive | inactive |  |  |  | 
2 | O=C(O)c1cc(N/N=C/c2ccncc2)ccc1Cl | inactive | inactive |  | inactive |  |  | 1.56% [at 17.1 µM, percent relative to cAMP agonist control] | -14% [at 30.8 µM] | 24.2% [at 30.8 µM] | 
3 | O=C(O)c1cc(S(=O)(=O)Nc2cc(Cl)ccc2Oc2ccccc2)ccc1O | 26.9 µM (active) | inactive | inactive | inactive | inactive | inactive |  |  |  | 
4 | COc1cc(Cl)c(C)cc1NC(=O)c1ccc(CN2C(=O)CCn3nc(C)cc32)cc1 | inactive | inactive | inactive | inactive | inactive | inactive |  |  |  | 
5 | O=C1CC(Cc2ccccc2)C(=O)N1CCc1ccc2c(c1)OCO2 (stereo not given) | inactive | inactive |  | inactive |  |  | 2.14% [at 17.1 µM, percent relative to cAMP agonist control] | -4.71% [at 30.8 µM] | 1.4% [at 30.8 µM] | 
6 | Cc1ccccc1N(CC(=O)NC1CCCC1)C(=O)c1csnn1 | inactive | inactive |  | inactive |  |  | -0.443% [at 17.1 µM, percent relative to cAMP agonist control] | -9.99% [at 30.8 µM] | -0.253% [at 30.8 µM] | 
7 | C/C(=C\C(=O)c1ccccc1)Nc1ccc(O)cc1 | inactive | inactive |  | inactive |  |  | 3.61% [at 17.1 µM, percent relative to cAMP agonist control] | -14.8% [at 30.8 µM] | 29.9% [at 30.8 µM] | 
8 | N#C/C(=C(/O)CCl)c1nc2c(s1)CCc1ccccc1-2 | 6.75 µM (active) | inactive | inactive | inactive | inactive | inactive |  |  |  | 
9 | OC1C2CN3CCN(C2)CC1(Cc1ccccc1)C3 (stereo not given) | inactive | inactive |  | inactive |  |  | 3.83% [at 17.1 µM, percent relative to cAMP agonist control] | -12.7% [at 30.8 µM] | 28.2% [at 30.8 µM] | 
10 | CC(OC(=O)CCN1C(=O)C2CC=CCC2C1=O)C(=O)Nc1cccc(C#N)c1 (stereo not given) | inactive | inactive |  | inactive |  |  | 3.57% [at 17.1 µM, percent relative to cAMP agonist control] | -8.99% [at 30.8 µM] | 3.18% [at 30.8 µM] | 
11 | O=C(c1ccccc1)c1nn(-c2ccccc2)c(=O)cc1-c1ccccc1 | inactive | inactive | inactive | inactive | inactive | inactive |  |  |  | 
12 | O=CN(CCN(C=O)CN1CCCCC1)CN1CCCCC1 | inactive | inactive | inactive | inactive | inactive | inactive |  |  |  | 
13 | CC(C)(C)[C@H](N)C(=O)N[C@H]1CCC2C3CC=C4C[C@@H](O)CC[C@]4(C)C3CC[C@@]21C (stereo not given in full) | inactive | inactive |  | inactive |  |  | 3.5% [at 17.1 µM, percent relative to cAMP agonist control] | -9.07% [at 30.8 µM] | 31.4% [at 30.8 µM] | 
14 | Cc1ccc(/C=C/C(=O)c2ccccc(=O)c2O)c(C)c1 | 44.7 µM (active) | inactive |  | inactive |  |  | 1.7% [at 17.1 µM, percent relative to cAMP agonist control] | 12.3% [at 30.8 µM] | 23.8% [at 30.8 µM] | 
15 | CN(C(=O)CSc1nc(-c2ccc(C(C)(C)C)cc2)c(C#N)c(=O)[nH]1)C1CCCCC1 | 42.6 µM (active) | inactive | inactive | inactive | inactive | inactive |  |  |  | 
16 | COc1ccc(CN2C(=O)c3cccnc3C2Nc2cc(Cl)c(OC)cc2OC)cc1 (stereo not given) | 75.7 µM (active) | inactive | inactive | inactive | inactive | inactive |  |  |  | 
17 | CCOc1ccc(NS(=O)(=O)c2cc3c(cc2C)N(C)CCO3)cc1 | inactive | inactive |  | inactive |  |  | 7.18% [at 17.1 µM, percent relative to cAMP agonist control] | -12% [at 30.8 µM] | 29.5% [at 30.8 µM] | 
18 | C=CCN(CC=C)Cc1cc(=O)oc2ccc3ccccc3c12 | inactive | inactive |  | inactive |  |  | -1.79% [at 17.1 µM, percent relative to cAMP agonist control] | -12.3% [at 30.8 µM] | 4.33% [at 30.8 µM] | 
19 | COc1ccc(C(=O)Nc2cc(OC)c(Cl)cc2OC)cc1 | inactive | inactive |  | inactive |  |  | 4.3% [at 17.1 µM, percent relative to cAMP agonist control] | -12.1% [at 30.8 µM] | 10.3% [at 30.8 µM] | 
20 | COC(=O)c1ccc(OC(=O)c2ccc(OC)cc2)c(OC)c1 | inactive | inactive |  | inactive |  |  | 7.15% [at 17.1 µM, percent relative to cAMP agonist control] | -8.27% [at 30.8 µM] | 6.57% [at 30.8 µM] | 

Row | SMILES | Potency [1] | Potency [2] | Potency [3] | Potency [4] | Potency [5] | Potency [6] | activation [3] | activity change, negative = inhibition [5] | activation [6] | outcome [4]
21 | Cc1ccc(C(=O)O/N=C(\c2ccccc2)c2cccnc2)cc1 | inactive | inactive |  | inactive |  |  | -3.55% [at 17.1 µM, percent relative to cAMP agonist control] | 3.07% [at 30.8 µM] | 8.08% [at 30.8 µM] | 
22 | CC1(C)CC[C@]2(C(=O)n3ccnc3)CC[C@]3(C)[C@H](C(=O)C=C4[C@@]5(C)C=C(C#N)C(=O)C(C)(C)[C@@H]5CC[C@]43C)[C@@H]2C1 | 14.1 µM (active) | inactive |  | inactive |  |  | -11.4% [at 17.1 µM, percent relative to cAMP agonist control] | -3.92% [at 30.8 µM] | 18.4% [at 30.8 µM] | 
23 | COc1ccc(S(=O)(=O)CC(=O)c2cc3cc(Br)ccc3oc2=O)cc1 | 50.1 µM (active) | inactive |  | inactive |  |  | -4.99% [at 17.1 µM, percent relative to cAMP agonist control] | -4.76% [at 30.8 µM] | 7.34% [at 30.8 µM] | 
24 | CCS(=O)(=O)N1CCCC(C(=O)NCCCN(C)Cc2ccccc2)C1 (stereo not given) | inactive | inactive | inactive | inactive | inactive | inactive |  |  |  | 
25 | Oc1ccc(/C=N/Nc2ncnc3c2ncn3Cc2ccccc2)cc1O | 3.55 µM (active) | inactive |  | inactive |  |  | 4.96% [at 17.1 µM, percent relative to cAMP agonist control] | -13.7% [at 30.8 µM] | 1.06% [at 30.8 µM] | 
26 | O=C(NCC1CCCO1)c1ccc(C(=O)NCC2CCCO2)cc1 (stereo not given) | inactive | inactive |  | inactive |  |  | 5.86% [at 17.1 µM, percent relative to cAMP agonist control] | -1.36% [at 30.8 µM] | -3.36% [at 30.8 µM] | 
27 | CCCC1CC(c2csc(N)n2)CCO1 (stereo not given) | inactive | inactive | inactive | inactive | inactive | inactive |  |  |  | 
28 | O=C(O)C(c1ccccc1)N1C(=O)/C(=C\c2ccc(O)c(O)c2)SC1=S (stereo not given) | 6.75 µM (active) | inactive | inactive | 21.3 µM (active) | inactive | inactive |  |  |  | 
29 | COCCCn1c(=O)/c(=C\c2ccc(OC(F)F)c(OC)c2)s/c1=C(/C#N)C(N)=O | inactive | inactive | inactive | inactive | inactive | inactive |  |  |  | 
30 | COCCN(C)Cc1nc(C(c2ccccc2)c2ccccc2)no1 | inactive | inactive | inactive | 47.8 µM (active) | inactive | inactive |  |  |  | 
31 | CCOc1ccc(N2C(=O)Nc3ccccc3C2(O)C(=O)NCc2ccc(C)cc2)cc1 (stereo not given) | inactive | inactive |  | inactive |  |  | -4.83% [at 17.1 µM, percent relative to cAMP agonist control] | -5.47% [at 30.8 µM] | 7.84% [at 30.8 µM] | 
32 | CCN(CC(=O)Nc1ccccc1C(F)(F)F)C(=O)CCOc1ccccc1C | inactive | inactive |  | inactive |  |  | -3.64% [at 17.1 µM, percent relative to cAMP agonist control] | -14% [at 30.8 µM] | 1.11% [at 30.8 µM] | 
33 | O=C(NCCC(=O)N(CCc1ccccc1)Cc1ccccc1)c1ccccc1Cl | inactive | inactive |  | inactive |  |  | 0.223% [at 17.1 µM, percent relative to cAMP agonist control] | -6.01% [at 30.8 µM] | 7.42% [at 30.8 µM] | 
34 | c1ccc(-c2nc(C3CCCCC3)c3ccccc3n2)cc1 | inactive | inactive |  | inactive |  |  | 3.01% [at 17.1 µM, percent relative to cAMP agonist control] | -1.41% [at 30.8 µM] | 34% [at 30.8 µM] | 
35 | COc1ccc2nc(N3CCN(C(=O)C4CC4)CC3)sc2c1 | inactive | inactive | inactive |  | inactive | inactive |  |  |  | inactive [at 12.7 µM]
36 | CN[C@@H](CO)C(=O)NC[C@H]1O[C@@H](n2cnc3c(N)ncnc32)[C@H](O)[C@@H]1O | inactive | inactive | inactive | inactive | inactive | inactive |  |  |  | 
37 | CC(=O)N1CCN(C(=O)COc2ccc(Br)cc2)CC1 | inactive | inactive | inactive | inactive | inactive | inactive |  |  |  | 
38 | COc1ccc(/C=C2/SC(=S)N(NS(=O)(=O)c3ccccc3)C2=O)cc1 | 39.8 µM (active) | inactive |  | inactive |  |  | -0.663% [at 17.1 µM, percent relative to cAMP agonist control] | -9.92% [at 30.8 µM] | -1.02% [at 30.8 µM] | 
39 | Cc1ccc(S(=O)(=O)N2[C@@H](c3ccc(Cl)cc3)C(C(=O)O)=CC[C@H]2c2ccc(C(C)C)cc2)cc1 | 42.6 µM (active) | inactive | inactive | inactive | inactive | inactive |  |  |  | 
40 | Cc1cccc(-c2nc(SCC(=O)Nc3cccc(C(F)(F)F)c3)n3[nH]c(=O)cc3n2)c1 | 84.9 µM (active) | inactive | inactive | inactive | inactive | inactive |  |  |  | 
